High-throughput results: PubChem, National Center for Advancing Translational Sciences (NCATS)
Rows were chosen to be rich in hits. Some 11% of all compounds tested hit in one or more screens of this group.
Sfp inh – blocks B. subtilis Sfp PPTase activity. Q9F4F7. Biochemical Sfp PPTase activity, qHTS. Potency, µM, inactives show largest response in the series, negative = inhibition, most hits filed as inhibitors. 310,000 compounds, 3.5% hits. AID 1490;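 note: the enzyme is Sfp with the accession as filed and its product quenches rhodamine fluorescence; potency is the fitted concentration of half-maximal effect; 0% = enzyme reaction without inhibitor and -100% = no enzyme wells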
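After 15 min at room temperature with compound, 15 nM Sfp received 5 uM rhodamine-CoA plus 12.5 uM BHQ-2-ybbR (50 mM Hepes pH 7.6, 10 mM MgCl2). Rate came from the fluorescence difference over 30 min, ex 525/em 598 nm.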
Tau fluor cs – counter-screen for tau fibril formation inhibitors; 280,000 compounds, 0.93% hits; tau K18 P301L Alexa594 fluorescence, heparin fibrillization; Potency, µM (series often up to 57.7 µM), for the others: top-dose activity change, negative = decrease; note: potency is the fitted concentration of half-maximal effect; nearly all actives have a fitted effect of over 55% in size
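Human K18 P301L tau (15 uM unlabeled plus 0.24 uM Alexa 594-labeled, final) in 100 mM sodium acetate pH 7 was mixed with compound and 20 uM heparin and incubated 6 hr at 37 C.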
FBPA coupling cs – inhibits coupling enzyme system, counter-screen for aldolase hits | activity change, negative = inhibition, % at 58.2 µM, hits read low | coupling enzyme system counterscreen, AmpLite Red fluorescence | AID 2472 | 290,000 compounds, 0.67% hits; in the data active = activity change below about -30%
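Counterscreen of the coupled detection system alone, without aldolase: glyceraldehyde-3-phosphate coupling enzymes plus AmpLite Red readout. Compounds at 57.5 uM final, 10 min RT preincubation, 20 min RT reaction, fluorescence 525/598 nm.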
G9a inh – G9a (human) methyltransferase inhibition; Q96KQ7; Potency, µM (titrated, usually from 102 µM), for inactives: at the top dose activity, negative = inhibition, hits mostly inhibitors; G9a H3K9 monomethylation, AlphaScreen, 2 h; 350,000 compounds, 8.8% hits; AID 504332; note: potency is the fitted concentration of half-maximal effect; nearly all actives have a fitted effect of over 75% in size
Target sequence (Q96KQ7 913-1193 limits assumed): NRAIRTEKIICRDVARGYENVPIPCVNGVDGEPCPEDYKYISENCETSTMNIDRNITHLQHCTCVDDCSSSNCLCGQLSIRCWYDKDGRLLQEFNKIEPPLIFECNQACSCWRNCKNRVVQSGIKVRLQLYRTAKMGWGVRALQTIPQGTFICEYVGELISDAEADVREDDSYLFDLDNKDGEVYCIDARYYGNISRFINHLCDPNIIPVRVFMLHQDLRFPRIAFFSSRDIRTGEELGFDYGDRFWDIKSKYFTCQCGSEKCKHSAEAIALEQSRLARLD
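Chemiluminescent proximity detection of H3K9 monomethylation, read after 10 min bead incubation in the dark. Reaction: 20 nM G9a, 500 nM biotin-H3K9 peptide, 20 uM SAM cofactor, 2 h, room temperature, following 15 min enzyme-compound preincubation.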
Tau fibril FP – blocks human tau fibril formation measured by polarization; 280,000 compounds, 0.39% hits; Potency, µM (highest dose often 57.7 µM), inactives show top-dose activity, negative = inhibition, usual class: inhibitors; K18 P301L tau heparin fibrillization, Alexa594 FP, 6 h; P10636; note: potency is the fitted concentration of half-maximal effect; nearly all actives have a fitted effect of over 55% in size
Target sequence (P10636 561-689 P618L limits assumed): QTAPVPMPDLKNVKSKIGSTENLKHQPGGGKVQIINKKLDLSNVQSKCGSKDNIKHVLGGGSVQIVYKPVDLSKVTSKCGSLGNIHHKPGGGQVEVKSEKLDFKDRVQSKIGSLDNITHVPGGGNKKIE
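Human K18 P301L fragment (15 uM unlabeled plus 0.24 uM Alexa 594-labeled) in 100 mM sodium acetate pH 7 with compound, aggregation induced by 20 uM heparin for 6 hr at 37 C. ThT (30 uM) added for 1 hr, then Alexa 594 FP read.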
Tau fibril ThT – blocks human tau fibril formation measured by thioflavin T; P10636; recombinant tau K18 P301L, heparin-induced fibrillization, ThT fluorescence; Potency, µM (series often up to 57.4 µM), inactives show at the top dose activity, negative = inhibition, hits mostly inhibitors; 270,000 compounds, 2.1% hits; note: potency is the fitted concentration of half-maximal effect; nearly all actives have a fitted effect of over 55% in size
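Using a mix of unlabeled (15 uM) and Alexa 594-labeled (0.24 uM) tau K18 P301L, heparin-triggered fibrillization over 6 hr at 37 C was scored by ThT fluorescence.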
* = called active by the depositor; ? = inconclusive; nt = not tested or not shown; [ ] = another dose, or the depositor's remark. Unless noted, calls come from the whole dose curve; as a rule, active = well fitted curve in the direction sought with a large enough effect; inconclusive = small, poorly fitted or top-dose-only effect, or another doubt; inactive = no such curve, though single readings can be large; an effect the other way counts as inactive or inconclusive. Unless noted, % is set by controls: 0 for no effect and ±100 for the full control effect.

SMILES	Sfp inh	Tau fluor cs	FBPA coupling cs	G9a inh	Tau fibril FP	Tau fibril ThT
CN(C)/N=C/c1ccc(P(c2ccc(/C=N/N(C)C)o2)c2ccc(/C=N/N(C)C)o2)o1	9%	-22%	0	35µM*	15%	-8%
C/C(CCC1CC(C)OC1=O)=N\NC(N)=S (centres undefined)	5%	7%	1	1.1µM*	2%	-3%
COc1cccc2c(=O)c3cccc(N)c3[nH]c12	22µM*	-18%	-56*	25µM*	15%	?
COC(=O)/C(=C/Nc1ccc(O)cc1)[N+](=O)[O-]	-20%	?	-36*	2µM*	?	18µM*
Cc1cccc(C)c1Nc1c(-c2ccc(N3CCOCC3)cc2)nc2cnccn12	-6%	-27%	-1	?	8%	nt
COc1ccc(Nc2ncc(C(=O)Nc3ccc(F)cc3F)c3ccccc23)cc1	nt	11µM*[quencher]	nt	-24%[59 µM]	?	?
CCN(CC)c1ccc(NC(=O)Nc2ccccc2)cc1	-5%	nt	0	8.9µM*	nt	nt
Cc1ccc(NC(=O)CN(C)C(=O)c2ccc(Cl)nc2)cc1	30%	nt	5	-5%	nt	nt
Cc1nc2c(-c3ccccc3)c(C)[nH]n2c(=O)c1Cc1ccc(Br)cc1	nt	-12%	nt	46%[59 µM]	7%	-5%
COc1ccc2c([N+](=O)[O-])c(Cl)[nH]c2c1	-12%	?	-32*	25µM*	?	28µM*
CCN(CC)S(=O)(=O)c1ccc2c(c1)N(CC(=O)NCCc1ccc(OC)c(OC)c1)C(=O)CO2	nt	-8%	nt	-19%[59 µM]	9%	4%
CCOC(=O)C1=C(O)/C(=C/c2ccc(OCC(=O)O)c(OCC)c2)SC1=Nc1ccc(C)cc1	-3%	14%	-2	45µM*	1%	?
N#Cc1ccc(CN2CCC3(CC2)CCN(S(=O)(=O)c2ccccc2)CC3)cc1	9%	nt	-6	7%[12.7 µM]	nt	nt
Cc1cccnc1NC(=S)Nc1ccc(Cl)c(Cl)c1	14µM*	?	4	-49%	?	-8%
CC1=C(C(=O)OCc2ccccc2)C(c2cccc([N+](=O)[O-])c2)NC(=O)N1C (centres undefined)	3%	nt	-5	nt	nt	nt
COc1ccc(C(C(=O)OCCN(C)C)c2ccccc2)cc1 (centres undefined)	6%	-2%	0	-30%[59 µM]	-9%	1%
N/C(Cc1cccc2ccccc12)=N\OC(=O)c1ccc(Br)o1	-15%	0%	-4	45µM*	-1%	4%
O=C(C[n+]1ccc(CCSc2ccc(F)cc2)cc1)c1ccccc1	50µM*	-14%	-10	22µM*	?	28µM*
O=C(Cc1ccccn1)Nc1ccccc1	14%	2%	2	40µM*	-3%	10%
CCOc1ccc(N2C(=O)c3cccnc3C2=O)cc1	7%	-2%	0	-47%	0%	-2%
COc1ccc(N2CSC3=C(C#N)C(c4cccs4)CC(=O)N3C2)cc1 (centres undefined)	2.2µM*	?	-49*	2.8µM*	25µM*	13µM*
C=CCn1c(-c2ccco2)n[nH]c1=S	-15%	-7%	0	?	0%	?
COc1ccc(NC2=C(C(C)=O)C(c3ccc(N(C)C)cc3)C(C(C)=O)C(C)(O)C2)cc1 (centres undefined)	-2%	-12%	-2	20µM*	5%	-12%
Cc1cccc(/C=C2/Sc3ccc(C(=O)NCCCN4CCOCC4)cc3NC2=O)c1	50µM*	nt	-1	1%[59 µM]	nt	nt
CCN1C(=O)/C(=C2\SC(N3CCOCC3)=NC2=O)c2ccccc21	13%	nt	1	21%	nt	nt
COc1cccc(OCc2cc(C(=O)NC(C)c3cnn(C)c3C)no2)c1 (centres undefined)	18%	nt	1	-10%	nt	nt
O=C(NCc1noc2ccccc12)N1CCN(c2ccccc2)CC1	nt	0%	nt	4%[59 µM]	6%	0%
